Results published in PubChem BioAssay AID651640 (Broad Institute, 2012).
The whole screen tested about 350,000 compounds, of which about 6,000 (1.7%) were called active. Roughly 5% stayed inconclusive and do not appear here. Rule as the data show it: active = CPE inhibition above about 20% (passing the limit was not always enough); inconclusive = no clear call, values can overlap the other calls; tested in BHK-21 cells. Shown is part of a subset that was picked to be rich in actives.

Assay: protection of cells from dengue 2 killing – plate reader, single concentration, primary screen (AID 651640);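 also: 0% = median of neutral control wells and 100% = median of positive control wells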
Conditions: DENV2-infected cells, cytopathic effect rescue, at 9.99 µM, active compounds read high

SMILES | CPE inhibition
COc1ccc(-c2csc3ncnc(N4CCN(S(=O)(=O)c5cccc(F)c5)CC4)c23)cc1 | 5.97% (inactive)
O=C(C[C@@H]1CC[C@@H]2[C@H](COC[C@H](O)CN2C(=O)Cc2ccccc2)O1)NC1CCC1 | 34.4% (active)
CCCCN(C(C)=O)c1ccc2c(c1)C1CC2CCN1Cc1ccccc1 (stereo not drawn) | 42.3% (active)
CN(C)C(=O)c1ccc(-c2ccc([C@@H]3[C@@H](CO)N4CCCCN(Cc5cncnc5)C[C@@H]34)cc2)cc1 | 5.96% (inactive)
C[C@@H]1CN([C@H](C)CO)C(=O)c2cc(NC(=O)Nc3ccc(F)cc3)ccc2O[C@@H](C)CCCCO[C@@H]1CN(C)S(=O)(=O)c1cn(C)cn1 | 2.14% (inactive)
O=C(C1CCN(S(=O)(=O)c2ccc(Br)s2)CC1)N1CCN(C2CCCCC2)CC1 | 66.2% (active)
C[C@H](CO)N1C[C@H](C)[C@@H](CN(C)C(=O)Nc2cccc3ccccc23)Oc2c(NS(=O)(=O)c3ccccc3)cccc2C1=O | 74.2% (active)
Cc1ccccc1NC(=O)Cc1nc(COC(=O)C(C)(C)Oc2ccc(Cl)cc2)cs1 | 45.3% (active)
C[C@H](CO)N1C[C@H](C)[C@@H](CN(C)C(=O)Nc2ccc3c(c2)OCO3)OCCCC[C@H](C)Oc2ccc(NC(=O)Nc3ccc4c(c3)OCO4)cc2C1=O | 0.76% (inactive)
O=C(CC1CC1)N1[C@@H]2CN(S(=O)(=O)c3ccccc3F)c3ccccc3[C@@H]2[C@@H]1CO | 2.67% (inactive)
COc1cccc(C#Cc2cnc3c(c2)C(=O)N([C@H](C)CO)C[C@@H](C)[C@@H](CN(C)C(=O)C2CCC2)O3)c1 | -2.93% (inactive)
CCNC(=O)[C@H]1[C@H](CO)[C@H]2Cn3c(cccc3=O)[C@@H]1N2Cc1cc(F)ccc1F | -7.97% (inactive)
CCCN1[C@H](C(=O)N2CCCCC2)[C@@H](CO)[C@@H]2Cn3c(ccc(-c4ccccc4F)c3=O)[C@@H]21 | 0.279% (inactive)
CN1C(=O)c2cc(NC(=O)C3CCCC3)ccc2OC[C@@H]2O[C@@H](CC(=O)NCCc3ccncc3)CC[C@@H]21 | 26.3% (active)
O=C(NC(=S)Nc1ccc(Cl)cc1Cl)C1CC1 | 86.2% (active)
CC(Oc1cccc(Cl)c1)C(=O)Nc1ccc(S(=O)(=O)Nc2ncccn2)cc1 (stereo not drawn) | 2.3% (inactive)
C[C@H]1CN([C@@H](C)CO)C(=O)c2cc(NS(=O)(=O)c3cccs3)ccc2O[C@@H]1CN(C)C(=O)Nc1cccc2ccccc12 | -2.31% (inactive)
Cc1c(C(=O)NCCCc2ccccc2)cccc1[N+](=O)[O-] | 4.47% (inactive)
C=C[C@H](OC)[C@@H](O)c1ccc(OC)c(O)c1 | -1.37% (inactive)
CCOC(=O)C(Cc1ccccc1)NC(=O)CCC(=O)c1ccc(OC)cc1 (stereo not drawn) | -0.51% (inactive)
C[C@@H]1CN([C@H](C)CO)C(=O)c2cc(-c3ccc(C#N)cc3)cnc2O[C@@H]1CN(C)C(=O)Nc1ccccc1 | -5.47% (inactive)

SMILES | CPE inhibition
COc1ccc(C#Cc2cccc(-c3nc(C(=O)O)cc4c3[C@@H](CCO)N(S(=O)C(C)(C)C)C4)c2)cc1OC (stereo partly drawn) | 0.722% (inactive)
O=C(CN1CCOCC1)Nc1ccccc1 | 1.83% (inactive)
Cc1ccccc1-c1ccc([C@@H]2[C@@H](CO)N3CCCCN(C(=O)Nc4cccc(F)c4)C[C@H]23)cc1 | -1.69% (inactive)
CO[C@H]1CN(C)C(=O)c2ccc(NC(=O)C3CC3)cc2OC[C@@H](C)N(C(=O)CN2CCOCC2)C[C@H]1C | 41.3% (active)
CC(Oc1ccc(Br)cc1)C(=O)NCC(c1ccco1)N1CCCCC1 (stereo not drawn) | -0.377% (inactive)
C[C@@H]1CCCCO[C@@H](CN(C)C(=O)NC2CCCCC2)[C@@H](C)CN([C@H](C)CO)C(=O)c2cc(NC(=O)CCC(F)(F)F)ccc2O1 | -1.91% (inactive)
C[C@@H]1CN([C@@H](C)CO)C(=O)c2cc(C3=CCCC3)cnc2O[C@@H]1CN(C)C(=O)Cc1ccncc1 | -2.39% (inactive)
O=C(NS(=O)(=O)c1cccs1)[C@H]1O[C@@H](n2ccc(=O)[nH]c2=O)[C@H](O)[C@@H]1O | 77.5% (active)
Cc1c(CCC(=O)O)c(=O)oc2c(C)c(OCc3ccccc3Cl)ccc12 | -5.66% (inactive)
CN1CCN(C(=O)C[C@H]2CC[C@H]3[C@@H](COC[C@H](O)CN3CC3CCOCC3)O2)CC1 | -5% (inactive)
CCCCN1CC(C)(C)[C@H](CC(=O)Nc2ccc(Br)cc2)C1=O | 6.43% (inactive)
CC(C)CC#Cc1ccc([C@H]2[C@H]3CN(C(=O)c4cnccn4)CC(=O)N3[C@H]2CO)cc1 | 6.05% (inactive)
COCC(=O)N1CC2(C1)CN(Cc1ccccc1F)[C@@H](CO)c1[nH]c3cc(OC)ccc3c12 | 11.2% (inactive)
CO[C@@H]1CN(C)C(=O)c2cc(NS(=O)(=O)c3ccccc3)ccc2OC[C@@H](C)N(C(=O)NC(C)C)C[C@@H]1C | 10.4% (inactive)
COc1ccccc1NC(=O)N[C@H]1CC[C@@H](CC(=O)N[C@@H](C)c2ccccc2)O[C@H]1CO | 3.47% (inactive)
C[C@H](NC(=O)N(C)C[C@@H]1OCc2ccccc2-c2ccccc2C(=O)N([C@H](C)CO)C[C@@H]1C)c1ccccc1 | 3.49% (inactive)
COc1cc2c(=O)n(C)c3ccccc3c2cc1OC | 0.702% (inactive)
Cc1ccc(CN2CC(N3CCC(Cc4ccccc4)CC3)CS2(=O)=O)cc1 (stereo not drawn) | -8.76% (inactive)
C[C@@H]1CN([C@H](C)CO)C(=O)c2cccc(NC(=O)c3ccncc3)c2O[C@@H]1CN(C)S(=O)(=O)c1cn(C)cn1 | 15% (inactive)
COc1ccc(S(=O)(=O)N(C)C[C@@H]2Oc3c(NS(=O)(=O)c4ccccc4)cccc3C(=O)N([C@@H](C)CO)C[C@@H]2C)cc1 | -6.28% (inactive)
CN(C)c1ccc2c(c1)[C@H]1C[C@H](CC(=O)O)O[C@H](CO)[C@H]1O2 | 0.102% (inactive)

SMILES | CPE inhibition
CCOC(=O)C1=CC[C@@H](c2ccccc2)N(S(=O)(=O)c2ccc(C)cc2)[C@H]1c1cccc(OC)c1 | -3.53% (inactive)
CN1C(=O)c2cc(NC(=O)Nc3ccccc3Cl)ccc2OC[C@H]2O[C@H](CC(=O)NCCCN3CCOCC3)CC[C@H]21 | -4.69% (inactive)
COc1ccc(C(=O)/C=C/c2cccnc2)c(OC)c1 | -6.66% (inactive)
COc1ccc(CN2C[C@H]3CON(C)[C@H]3C[C@H]2c2ccc(-c3cccc(F)c3)cc2)cc1 | 27.4% (active)
C[C@@H]1CCCCO[C@@H](CN(C)S(=O)(=O)c2cccs2)[C@@H](C)CN([C@H](C)CO)C(=O)c2cc(NC(=O)Nc3ccc4c(c3)OCO4)ccc2O1 | -1.49% (inactive)
Cc1ccc(S(=O)(=O)N(C)C[C@@H]2Oc3c(NC(=O)Nc4ccccc4)cccc3C(=O)N([C@H](C)CO)C[C@H]2C)cc1 | 5.91% (inactive)
C/C=C/c1cnc2c(c1)C(=O)N([C@H](C)CO)C[C@H](C)[C@@H](CN(C)C(=O)Nc1ccc(C(F)(F)F)cc1)O2 | -8.88% (inactive)
C[C@H](CO)N1C[C@H](C)[C@@H](CN(C)Cc2ccc(C(F)(F)F)cc2)Oc2ccc(NC(=O)Cn3cnnn3)cc2CC1=O | 7.25% (inactive)
COC(=O)[C@]12CCCCC=C1N(Cc1cccc3ccccc13)C(=O)[C@H](CC(=O)N1CCOCC1)C2 | 99.4% (active)
C[C@@H](O)C#Cc1ccc([C@@H]2[C@@H](CO)N3CCCCN(C(=O)c4ccc(F)cc4)C[C@@H]23)cc1 | 2.55% (inactive)
C[C@@H]1CCCCO[C@@H](CN(C)S(C)(=O)=O)[C@@H](C)CN([C@@H](C)CO)C(=O)c2cc(NS(=O)(=O)c3ccc(Cl)cc3)ccc2O1 | -9.73% (inactive)
C/C=C/c1ccc([C@H]2[C@@H](CO)N[C@@H]2CN(CC)C(=O)CN2CCOCC2)cc1 | -9.22% (inactive)
CCOC(=O)C1(Cc2ccccc2C)CCCN(C(=O)CN2C(=O)CSC2=O)C1 (stereo not drawn) | 1.33% (inactive)
COc1ccc(NC(=O)N(C)C[C@@H]2Oc3ccc(NS(=O)(=O)c4ccc(OC)cc4)cc3CC(=O)N([C@H](C)CO)C[C@H]2C)cc1 | 11.3% (inactive)
O=C(C[C@H]1CC[C@@H]2[C@H](COC[C@@H](O)CN2C(=O)Nc2cccc(F)c2)O1)NCc1ccccc1F | 0.633% (inactive)
C[C@H](O)C#Cc1ccc([C@@H]2[C@@H](CO)N3CCCCN(C(=O)c4ccncc4)C[C@@H]23)cc1 | -16.7% (inactive)
COC(=O)[C@]12CCCCC=C1N(Cc1ccc(Cl)cc1Cl)C(=O)[C@H](CC(=O)NCc1cccc3ccccc13)C2 | -2.75% (inactive)
CO[C@H](CN(C)S(=O)(=O)c1ccc(Cl)cc1)[C@@H](C)CN(Cc1ccccc1Cl)[C@H](C)CO | 2.31% (inactive)
CCC(=O)Nc1ccc2c(c1)C(=O)N(C)[C@@H]1CC[C@H](CC(=O)NCCc3ccncc3)O[C@@H]1CO2 | -5.57% (inactive)
C[C@@H]1CN([C@@H](C)CO)C(=O)c2cc(C3=CCCC3)cnc2O[C@H]1CN(C)C(=O)c1ccccn1 | 1.01% (inactive)
C[C@H](CO)N1C[C@H](C)[C@H](CN(C)S(=O)(=O)c2ccccc2)Oc2c(NC(=O)Nc3ccccc3)cccc2C1=O | -3.55% (inactive)
